# Data as given in the supplement of paper PMC11732987, “Enantioselective OTUD7B fragment discovery through chemoproteomics screening and high-throughput optimisation” (Communications Chemistry, 2025).
# Values without a mark were called inactive.
# What was measured:
# Test in all cases: log2 ratio of Biotin-Ahx-Ub-VS probe labelling (fragment/DMSO); higher = less target engagement (more negative = stronger competition), active = hit call of the paper (q ≤ 0.05, log2 ratio ≤ -1)
# Settings in all cases: compound concentration: 200 uM; treatment time: 3 h
# [1] = molecular target: T1, ALG13 (UniProt Q9NP73)
# T1 sequence (whole entry): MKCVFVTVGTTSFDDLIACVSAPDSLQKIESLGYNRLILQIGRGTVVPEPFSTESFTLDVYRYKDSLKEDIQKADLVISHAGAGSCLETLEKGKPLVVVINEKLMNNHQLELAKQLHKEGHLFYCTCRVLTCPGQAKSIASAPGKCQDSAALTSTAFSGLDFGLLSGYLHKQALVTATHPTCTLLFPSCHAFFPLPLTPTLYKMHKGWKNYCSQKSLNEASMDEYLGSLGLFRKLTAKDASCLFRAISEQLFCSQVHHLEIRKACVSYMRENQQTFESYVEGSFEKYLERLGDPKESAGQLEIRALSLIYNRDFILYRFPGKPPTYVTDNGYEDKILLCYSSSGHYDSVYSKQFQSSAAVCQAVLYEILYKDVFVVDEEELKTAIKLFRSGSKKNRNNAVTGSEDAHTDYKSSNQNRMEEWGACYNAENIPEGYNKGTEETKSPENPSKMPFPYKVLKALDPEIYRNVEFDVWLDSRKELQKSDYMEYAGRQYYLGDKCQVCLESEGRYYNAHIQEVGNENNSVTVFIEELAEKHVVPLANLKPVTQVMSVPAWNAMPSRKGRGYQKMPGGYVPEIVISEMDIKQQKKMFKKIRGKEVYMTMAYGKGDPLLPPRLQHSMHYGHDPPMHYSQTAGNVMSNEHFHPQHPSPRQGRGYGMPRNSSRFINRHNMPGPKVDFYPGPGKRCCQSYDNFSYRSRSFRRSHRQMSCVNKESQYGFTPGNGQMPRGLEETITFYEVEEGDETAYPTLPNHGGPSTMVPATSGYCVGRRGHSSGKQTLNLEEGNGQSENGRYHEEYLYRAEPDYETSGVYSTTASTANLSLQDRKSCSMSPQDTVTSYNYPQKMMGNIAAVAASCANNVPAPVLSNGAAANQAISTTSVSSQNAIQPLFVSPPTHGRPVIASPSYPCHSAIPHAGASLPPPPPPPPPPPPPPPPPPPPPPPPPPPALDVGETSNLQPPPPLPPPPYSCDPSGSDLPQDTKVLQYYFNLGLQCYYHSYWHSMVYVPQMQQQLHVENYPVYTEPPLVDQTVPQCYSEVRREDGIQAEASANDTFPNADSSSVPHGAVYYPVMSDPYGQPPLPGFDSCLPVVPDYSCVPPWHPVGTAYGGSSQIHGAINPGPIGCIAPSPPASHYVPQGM
# Outline: (§1)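 Lysate from HEK293T cells, 495 µg per sample in Tris/CHAPS/IGEPAL buffer with protease inhibitors, was treated for 3 h in triplicate with fragment at 200 µM or vehicle. Biotin-Ahx-Ub-VS was next added at 0.5 µM final for 1 h. The labelled DUBs were enriched with NeutrAvidin, digested with LysC and trypsin, and run by diaPASEF LC-MS/MS, with values given as average log2 fragment/vehicle ratios by unpaired t-test on global-median-normalised Spectronaut quantities of proteins with ≥2 unique peptides.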
# [2] = molecular target: ATXN3 (UniProt P54252)
# Chain of ATXN3 (P54252 whole entry): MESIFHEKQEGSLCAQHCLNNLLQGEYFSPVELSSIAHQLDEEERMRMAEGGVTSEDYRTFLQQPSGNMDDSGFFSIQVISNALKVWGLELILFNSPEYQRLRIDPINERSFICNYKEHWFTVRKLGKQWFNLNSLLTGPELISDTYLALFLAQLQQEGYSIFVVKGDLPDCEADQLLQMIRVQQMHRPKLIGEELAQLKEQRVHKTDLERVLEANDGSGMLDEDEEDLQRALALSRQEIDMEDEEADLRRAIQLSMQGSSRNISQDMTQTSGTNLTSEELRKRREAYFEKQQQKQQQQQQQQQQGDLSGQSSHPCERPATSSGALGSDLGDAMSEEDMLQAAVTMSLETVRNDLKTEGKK
# Outline: as §1
# [3] = molecular target: T2, BAP1 (UniProt Q92560)
# T2 sequence (whole entry): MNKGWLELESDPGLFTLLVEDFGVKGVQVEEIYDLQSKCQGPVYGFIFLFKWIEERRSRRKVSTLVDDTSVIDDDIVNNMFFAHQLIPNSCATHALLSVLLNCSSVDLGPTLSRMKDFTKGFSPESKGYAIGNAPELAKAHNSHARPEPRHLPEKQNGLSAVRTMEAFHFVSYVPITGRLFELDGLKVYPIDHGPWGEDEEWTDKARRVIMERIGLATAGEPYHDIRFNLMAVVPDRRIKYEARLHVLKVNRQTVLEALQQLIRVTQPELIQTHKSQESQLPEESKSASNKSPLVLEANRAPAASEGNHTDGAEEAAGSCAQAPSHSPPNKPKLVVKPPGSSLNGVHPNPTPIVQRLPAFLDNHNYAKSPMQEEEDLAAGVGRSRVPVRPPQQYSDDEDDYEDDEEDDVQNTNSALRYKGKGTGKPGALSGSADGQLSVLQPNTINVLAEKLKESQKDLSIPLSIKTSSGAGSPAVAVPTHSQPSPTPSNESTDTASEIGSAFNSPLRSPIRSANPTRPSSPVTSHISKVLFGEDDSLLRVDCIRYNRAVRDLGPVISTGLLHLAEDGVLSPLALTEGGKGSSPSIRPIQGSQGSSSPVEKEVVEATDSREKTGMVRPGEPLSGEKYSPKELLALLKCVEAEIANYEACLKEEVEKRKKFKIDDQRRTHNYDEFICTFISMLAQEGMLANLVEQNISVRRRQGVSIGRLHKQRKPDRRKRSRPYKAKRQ
# Outline: as §1
# [4] = molecular target: EIF3F (UniProt O00303)
# Chain of EIF3F (O00303 whole entry): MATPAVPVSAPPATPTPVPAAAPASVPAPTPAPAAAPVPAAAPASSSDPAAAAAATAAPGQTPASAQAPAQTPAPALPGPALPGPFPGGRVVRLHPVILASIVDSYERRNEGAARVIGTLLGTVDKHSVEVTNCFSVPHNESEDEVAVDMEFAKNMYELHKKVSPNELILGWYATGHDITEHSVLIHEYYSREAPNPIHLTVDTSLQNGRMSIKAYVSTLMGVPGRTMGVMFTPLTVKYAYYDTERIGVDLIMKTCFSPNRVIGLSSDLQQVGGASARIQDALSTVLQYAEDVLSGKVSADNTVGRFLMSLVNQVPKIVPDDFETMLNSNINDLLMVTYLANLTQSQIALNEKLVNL
# Outline: as §1
# [5] = molecular target: EIF3H (UniProt O15372)
# Chain of EIF3H (O15372 whole entry): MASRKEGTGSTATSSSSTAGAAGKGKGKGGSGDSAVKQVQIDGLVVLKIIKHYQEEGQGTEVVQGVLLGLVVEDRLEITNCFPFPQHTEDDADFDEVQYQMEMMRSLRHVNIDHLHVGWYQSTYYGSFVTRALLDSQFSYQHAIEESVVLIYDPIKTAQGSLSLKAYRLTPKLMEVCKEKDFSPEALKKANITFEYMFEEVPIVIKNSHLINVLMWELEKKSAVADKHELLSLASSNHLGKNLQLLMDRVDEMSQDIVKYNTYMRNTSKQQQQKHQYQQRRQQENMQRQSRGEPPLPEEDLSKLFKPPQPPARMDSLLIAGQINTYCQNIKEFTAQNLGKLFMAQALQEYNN
# Outline: as §1
# [6] = molecular target: T3, FAM105A (UniProt Q9NUU6)
# T3 sequence (whole entry): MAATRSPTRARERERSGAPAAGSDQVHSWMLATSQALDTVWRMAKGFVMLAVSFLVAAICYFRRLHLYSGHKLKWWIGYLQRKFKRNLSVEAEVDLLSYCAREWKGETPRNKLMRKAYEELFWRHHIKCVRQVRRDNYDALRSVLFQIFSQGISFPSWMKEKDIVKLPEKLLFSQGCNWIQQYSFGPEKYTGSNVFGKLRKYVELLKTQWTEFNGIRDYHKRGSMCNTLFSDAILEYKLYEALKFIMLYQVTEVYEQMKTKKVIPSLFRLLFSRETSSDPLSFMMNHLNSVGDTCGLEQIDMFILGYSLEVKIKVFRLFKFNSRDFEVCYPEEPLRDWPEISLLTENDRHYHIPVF
# Outline: as §1
# [7] = molecular target: OTUB1 (UniProt Q96FW1)
# Chain of OTUB1 (Q96FW1 whole entry): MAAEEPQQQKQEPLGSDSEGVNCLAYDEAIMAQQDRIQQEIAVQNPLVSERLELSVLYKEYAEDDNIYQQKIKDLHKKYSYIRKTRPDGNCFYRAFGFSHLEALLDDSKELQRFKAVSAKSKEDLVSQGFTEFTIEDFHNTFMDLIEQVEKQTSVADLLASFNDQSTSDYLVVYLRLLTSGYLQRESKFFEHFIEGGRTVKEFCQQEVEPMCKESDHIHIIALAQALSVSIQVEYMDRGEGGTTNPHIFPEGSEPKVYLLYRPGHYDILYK
# Outline: as §1
# [8] = molecular target: T4, OTUD4 (UniProt Q01804)
# T4 sequence (whole entry): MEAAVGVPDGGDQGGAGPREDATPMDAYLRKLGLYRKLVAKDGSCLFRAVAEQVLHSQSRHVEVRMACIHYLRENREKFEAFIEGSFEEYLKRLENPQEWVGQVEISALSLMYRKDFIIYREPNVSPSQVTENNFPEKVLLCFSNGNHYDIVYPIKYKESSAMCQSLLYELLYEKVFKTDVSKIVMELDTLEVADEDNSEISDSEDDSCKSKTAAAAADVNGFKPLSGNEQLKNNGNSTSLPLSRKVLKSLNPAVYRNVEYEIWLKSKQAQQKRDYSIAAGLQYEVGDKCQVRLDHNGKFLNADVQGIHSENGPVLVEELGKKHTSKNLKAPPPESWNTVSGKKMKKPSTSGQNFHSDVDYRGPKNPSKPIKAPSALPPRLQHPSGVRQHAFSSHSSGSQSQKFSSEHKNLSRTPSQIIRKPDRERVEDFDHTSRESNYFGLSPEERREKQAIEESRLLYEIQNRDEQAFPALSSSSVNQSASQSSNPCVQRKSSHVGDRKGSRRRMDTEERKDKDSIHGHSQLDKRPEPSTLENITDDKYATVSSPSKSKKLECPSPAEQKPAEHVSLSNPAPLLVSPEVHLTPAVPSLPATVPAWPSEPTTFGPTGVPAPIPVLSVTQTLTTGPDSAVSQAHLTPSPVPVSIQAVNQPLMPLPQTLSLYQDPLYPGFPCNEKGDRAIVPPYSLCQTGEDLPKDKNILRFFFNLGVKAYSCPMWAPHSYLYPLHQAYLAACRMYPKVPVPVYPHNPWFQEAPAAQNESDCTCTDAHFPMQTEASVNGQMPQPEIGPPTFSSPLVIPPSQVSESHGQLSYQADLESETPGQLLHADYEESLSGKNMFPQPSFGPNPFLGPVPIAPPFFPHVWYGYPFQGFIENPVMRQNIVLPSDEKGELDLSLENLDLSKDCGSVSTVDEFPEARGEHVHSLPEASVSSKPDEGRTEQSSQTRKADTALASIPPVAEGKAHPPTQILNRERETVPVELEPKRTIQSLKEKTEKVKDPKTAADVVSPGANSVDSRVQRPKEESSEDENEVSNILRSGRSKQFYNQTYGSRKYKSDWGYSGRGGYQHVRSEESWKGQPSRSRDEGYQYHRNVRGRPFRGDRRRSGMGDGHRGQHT
# Outline: as §1
# [9] = molecular target: T5, OTUD5 (UniProt Q96G74)
# T5 sequence (whole entry): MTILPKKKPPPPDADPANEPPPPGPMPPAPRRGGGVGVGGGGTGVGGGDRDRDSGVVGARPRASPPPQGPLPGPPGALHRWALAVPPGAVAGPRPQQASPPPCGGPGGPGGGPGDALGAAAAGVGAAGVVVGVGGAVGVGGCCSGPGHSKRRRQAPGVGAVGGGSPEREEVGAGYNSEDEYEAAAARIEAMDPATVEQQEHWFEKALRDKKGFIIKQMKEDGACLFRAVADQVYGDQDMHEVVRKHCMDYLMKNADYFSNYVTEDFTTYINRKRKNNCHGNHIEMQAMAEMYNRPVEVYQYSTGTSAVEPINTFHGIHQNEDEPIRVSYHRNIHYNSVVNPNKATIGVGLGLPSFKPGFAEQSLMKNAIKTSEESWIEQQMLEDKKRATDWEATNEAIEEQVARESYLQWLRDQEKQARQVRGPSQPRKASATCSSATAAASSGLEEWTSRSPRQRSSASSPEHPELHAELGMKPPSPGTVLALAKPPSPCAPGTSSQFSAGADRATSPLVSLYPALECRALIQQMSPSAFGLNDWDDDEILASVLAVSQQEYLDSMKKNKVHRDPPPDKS
# Outline: as §1
smiles,measurement,setting,value
CS(=O)(=O)c1ccc(NC(=O)CCl)cc1,log2 ratio of Biotin-Ahx-Ub-VS probe labelling,[1],-0.729
same,log2 ratio of Biotin-Ahx-Ub-VS probe labelling,[2],-0.511
same,log2 ratio of Biotin-Ahx-Ub-VS probe labelling,[3],-4.05 (active)
same,log2 ratio of Biotin-Ahx-Ub-VS probe labelling,[4],-0.0107
same,log2 ratio of Biotin-Ahx-Ub-VS probe labelling,[5],0.14
same,log2 ratio of Biotin-Ahx-Ub-VS probe labelling,[6],-0.0733
same,log2 ratio of Biotin-Ahx-Ub-VS probe labelling,[7],-0.133
same,log2 ratio of Biotin-Ahx-Ub-VS probe labelling,[8],-0.368
same,log2 ratio of Biotin-Ahx-Ub-VS probe labelling,[9],-0.613
